GSH fluor: compound fluorescence on glutathione beads, profiling panel, artefact control, biophysical, 488/530 nm, flow cytometry; AID 1776, 2009; fluorescence (KMESF) at 10 µM; hit rate 0.25% among 190,000; GSH beads flow cytometry, compound fluorescence 488/530 nm; hits give high values; in the data active = fluorescence above about 89;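 note: glutathione beads carrying GST-tagged Bcl family fusion proteins plus one bare bead set; values are compound well signal with DMSO vehicle wells as background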
RGS16-Gao HTS: modulators of RGS16 binding to Galphao, primary screen, biochemical, human proteins, multiplexed bead flow cytometry | Regulator of G-protein signaling 16 (Homo sapiens) + Guanine nucleotide-binding protein … | bead-based flow cytometry RGS16-Galphao binding, fluorescence; actives lie on both sides | binding response (% of control), % at 10 µM | hit rate 0.38% among 220,000; call rule not given here;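 note: Galphao activated by GDP with aluminum fluoride before binding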
RGS7-Gao reg: RGS7-Galphao binding modulators, primary screen, biochemical, multiplexed bead flow cytometry. binding response (% of control), % at 10 µM. hit rate 0.35% among 220,000. Guanine nucleotide-binding protein G(o) subunit alpha (Homo sapiens), P09471. AID 1439, 2008. actives lie on both sides; in the data active = binding response below about 49% or above about 150%; inconclusive = no clear call, values can overlap the other calls; inactive = in between;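 note: fluorescent Galphao held in activated GDP-AlF4 state binding bead-coupled RGS7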
Target sequence (P09471 whole entry, looked up): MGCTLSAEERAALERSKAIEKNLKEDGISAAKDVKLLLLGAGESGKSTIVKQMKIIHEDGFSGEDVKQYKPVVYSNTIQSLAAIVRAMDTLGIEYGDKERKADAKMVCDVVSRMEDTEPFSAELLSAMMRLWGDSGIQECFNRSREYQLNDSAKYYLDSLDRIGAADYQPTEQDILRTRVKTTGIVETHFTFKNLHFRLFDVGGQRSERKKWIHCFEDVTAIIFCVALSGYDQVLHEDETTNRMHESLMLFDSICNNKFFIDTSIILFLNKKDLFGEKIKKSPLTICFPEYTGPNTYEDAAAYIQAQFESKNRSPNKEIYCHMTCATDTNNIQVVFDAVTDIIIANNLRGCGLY
RGS8-Gao reg: RGS8-Galphao binding modulators, primary screen, biochemical, multiplexed bead flow cytometry. hit rate 0.34% among 220,000. AID 1423, 2008. response (percent of control binding), % at 10 µM. actives lie on both sides; in the data active = response below about 60% or above about 140%; inactive = in between;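 note: Galphao activated as the GDP aluminium fluoride complex binding bead-coupled RGS8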
Avidin fluor: green autofluorescence of compounds with avidin beads – biophysical, 488/530 nm, flow cytometry, artefact control, profiling panel. compound fluorescence 488/530 nm; hits give high values. fluorescence (KMESF) at 10 µM. hit rate 0.38% among 220,000; in the data active = fluorescence above about 47
RGS4-Gao reg: modulators of RGS4 binding to Galphao, primary screen, biochemical, multiplexed bead flow cytometry | Guanine nucleotide-binding protein G(o) subunit alpha (Homo sapiens), P09471 | actives lie on both sides | AID 1415, 2008 | hit rate 0.33% among 220,000 | binding response (% of control), % at 10 µM; in the data active = binding response below about 49% or above about 150%; inactive = in between;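 note: fluorescent Galphao activated with aluminum fluoride binding bead-coupled RGS4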
Starred values were filed as active, the others as inactive; u = inconclusive; x = no result given. Sampled rows, rich in hits. Any-hit rate of the full collection: about 1.2%.

SMILES | GSH fluor | RGS16-Gao HTS | RGS7-Gao reg | RGS8-Gao reg | Avidin fluor | RGS4-Gao reg
CC(=O)Nc1ccc(C(=O)OC2CCOC2=O)cc1 (stereo not drawn) | 26 | 102 | 97 | 99 | 10 | 102
O=C(CCCSc1nnc(Nc2ccccc2F)s1)N1CCOCC1 | 16 | 100 | u | 100 | 8 | 102
O=C1C(c2ccnc3ccccc23)=C(O)c2ccccc21 | 128* | 106 | 106 | 104 | 4 | 106
Cc1ccccc1N1CCN(S(=O)(=O)c2ccccc2)CC1 | 98* | 106 | 104 | 106 | 12 | 107
Cc1ccc(CSc2nnc(C(F)(F)F)n2Cc2ccc(F)cc2)cc1 | 17 | 107 | 103 | 102 | 36 | 102
CC(C(=O)N1c2ccc(F)cc2CCC1C)N1C(=O)c2ccccc2C1=O (stereo not drawn) | 17 | 97 | 97 | 97 | 48* | 95
Cc1cc(OC(C)C(N)=O)nc(-c2ccccc2)n1 (stereo not drawn) | 15 | 101 | 103 | 99 | 11 | 100
CCC(C)(C)NC(=O)c1ccc2c(c1)OCCO2 | 25 | 101 | 102 | 98 | 10 | 100
Cc1cccc(NC(=S)N2CCC(c3nc4ccccc4o3)CC2)c1C | 30 | 38 | 42* | 55* | 2 | 48*
CNC(=S)N1N=C(c2ccc(Br)cc2)CC1c1ccc(Br)cc1 (stereo not drawn) | 23 | 93 | 104 | 97 | 48* | 98
CCOC(=O)NC(=O)CSc1nnnn1-c1ccccc1 | 30 | 123 | 135 | 104 | 109* | 116
CC(C)(C)C(=O)N(CCN(C(=O)C(C)(C)C)c1ccccc1)c1ccccc1 | 17 | 109 | 113 | 103 | 50* | 111
O=C(COC(=O)c1ccc(S(=O)(=O)NCc2ccco2)cc1)NC1CCCCC1 | 268* | 104 | 94 | 100 | 6 | 96
CC1CCN(S(=O)(=O)c2ccc3c(c2)oc(=O)n3CC(=O)N2c3ccccc3CC2C)CC1 (stereo not drawn) | 21 | 144 | 91 | 107 | 56* | 93
COc1ccc(C2NC(=O)C(C)S2)cc1 (stereo not drawn) | 10 | 99 | 136 | 96 | 51* | 96
CCC1CCCCN1C(=O)COc1ccccc1NC(C)=O (stereo not drawn) | 16 | 100 | 103 | 99 | 9 | 99
OC12CCCCC1C(c1ccc3c(c1)OCO3)N(Cc1ccc(F)cc1)CC2 (stereo not drawn) | 24 | 100 | 95 | 99 | 7 | 100
CCOC(=O)c1cc(-c2cccs2)nc2c1c(C)nn2-c1ccccn1 | 11 | 158 | 105 | 114 | 8 | 105
COc1cc(CC2COC(c3ccc(O)c(OC)c3)C2COC(C)=O)ccc1O (stereo not drawn) | x | 96 | u | 97 | 6 | 101
OC(CON=C1c2ccccc2-c2ccccc21)CN1CCNCC1 (stereo not drawn) | 20 | 102 | 94 | 99 | 7 | 96
NC(=O)c1c(NC(=O)CN2C(=O)CCC2=O)sc2c1CCCCC2 | 28 | 113 | 106 | 105 | 8 | 105
CN(CC(=O)NCc1ccccn1)S(=O)(=O)c1ccc2ccccc2c1 | 11 | 74 | 97 | 92 | 16 | 96
O=C(CN1CCN(c2ncccn2)CC1)N1CCCC1 | 14 | 107 | 101 | 104 | 12 | 103
N#Cc1ccccc1Sc1ccccc1N | 25 | 0.4* | 14* | 12* | -2 | 20*
Cc1cccc(OCc2nnc(SCC(=O)NCCc3ccccc3)o2)c1 | 243* | 102 | 104 | 100 | 10 | 99
CCc1n[n+](CC(=O)c2ccccc2)c(N)s1 | 11 | 99 | u | 100 | 12 | 95
O=C(N/N=C/c1ccc(-c2ccccc2[N+](=O)[O-])o1)c1cncc(Br)c1 | 6 | 23 | 78 | 80 | 83* | 85
CC(=O)/C(=N/Nc1ccccc1Cl)Sc1nnc(C(O)c2ccccc2)n1-c1ccccc1 (stereo not drawn) | 15 | 90 | 98 | 100 | 9 | 99
COc1ccc(S(=O)(=O)N2CCOCC2)cc1NC(=O)Cc1ccccc1Cl | 18 | 102 | 107 | 102 | 14 | 103

Compound activity from PubChem BioAssay.
